From PubChem BioAssay AID2314 (National Center for Advancing Translational Sciences (NCATS), 2010)
Several values for one entry are separate records, joined by “and”; a condition that tells them apart may be missing. Equal values may be shown once. The whole screen tested about 300,000 compounds, of which about 37,000 (12%) were called active. Cut-off read from the data, not from the text of the source: active = max response mostly above about 13% (no sharp cut-off); inactive = mostly below about 14%. For the sample, actives were picked, then their nearest neighbours and some compounds at random.

Experiment: Cycloheximide Counterscreen for Small Molecule Inhibitors of Shiga Toxin; note: read at 38.3 µM for the half of the compounds with a filed dose; 0% is about no effect
Settings: cell reporter, cycloheximide protein synthesis inhibition counterscreen; stronger effect = higher value
In the case of COc1ccc(NC(=S)NCC2CCN(c3ccc(OC)cc3)C2)cc1 (stereo unspecified), the max response is reported as 1.9% (inactive). In the case of COc1ccc(C2c3[nH]c4ccccc4c3C[C@H]3C(=O)N(CC(C)C)CC(=O)N23)c(OC)c1 (stereo partly specified), the max response is reported as -3.45% (inactive). For COc1ccc(C(=O)Nc2cccc(S(C)(=O)=O)c2)cc1, the max response was -2.97% (inactive). In the case of O=C(C1CCCO1)N1CCN(C(=S)Nc2cccc(Cl)c2)CC1 (stereo unspecified), the max response is reported as 2.71% (inactive). For Cc1ccc(C)c(C(=O)N2CCC(n3nccc3NC(=O)C3CC3)CC2)c1, the max response was -2.23% (inactive). In the case of Cc1ccc(NC(=O)CSc2nn3c(=O)c(C)nnc3s2)cc1Cl, the max response is reported as 8.05% (inactive). For COc1ccc(CN2CCN(C(=O)CCC(=O)Nc3nnc(C(C)C)s3)CC2)cc1F, the max response was -9.15% (inactive). For C=CCCC(=O)Nc1nc(C)c(-c2csc(Nc3ccc(Cl)cc3)n2)s1, the max response was -1.48% (inactive). With CCN(CC)CCCSc1nc2ccccc2s1 the max response was 36% (active). In the case of Cc1cccc(C(=O)Nc2ccc(Oc3cnccn3)cc2)c1, the max response is reported as 22.6% (active). With COc1ccc(N(Cc2ccc(N(C)C)cc2)C(=O)c2ccc(S(C)(=O)=O)cc2)cc1 the max response was -1.82% (inactive). In the case of CCN1C(=NCc2ccc(OC)cc2)N[C@@H](CCc2ccccc2)[C@H](C(=O)NCc2ccc(OC)cc2)[C@H]1C, the max response is reported as -3.38% (inactive) and 1.66% (inactive). In the case of NS(=O)(=O)c1ccc(NC(=O)COC(=O)c2cc3ccccc3oc2=O)cc1, the max response is reported as 10.3% (active). In the case of N#Cc1cc([N+](=O)[O-])ccc1NCC1CCCO1 (stereo unspecified), the max response is reported as -4.48% (inactive). In the case of COc1cc(CO)ccc1OCC(=O)Nc1cccc2ccccc12, the max response is reported as -2.19% (inactive). In the case of CC(CN1CCOCC1)OC(=O)c1ccc(C(C)(C)C)cc1 (stereo unspecified), the max response is reported as 16.4% (active). In the case of C/C(=N\c1nc2ccccc2n1C)c1cc(Cl)ccc1O, the max response is reported as -3.14% (inactive). For CN(Cc1ccccc1)C(=O)C(=O)c1cn(CC(=O)N2CCCC2)c2ccccc12, the max response was -3.43% (inactive). In the case of CC1=C(C)CC(C(=O)NNC(=O)c2csc3c2CCC(C(C)(C)C)C3)C(C(=O)O)C1 (stereo unspecified), the max response is reported as -0.879% (inactive). In the case of O=C1[C@@H]2C(c3cccnc3)=NO[C@@H]2C(=O)N1c1ccc(Cl)cc1Cl, the max response is reported as -1.88% (inactive). For COc1ccccc1-n1cnc2cc(NS(=O)(=O)c3ccccc3)ccc21, the max response was 33.5% (active). In the case of Cc1ccc(NC(=O)c2ccccn2)cc1S(=O)(=O)N1CCOCC1, the max response is reported as 2.74% (inactive). For CN(CC1CCCO1)S(=O)(=O)c1ccc(C(=O)Nc2ccc(F)cc2)cc1 (stereo unspecified), the max response was 3.84% (inactive). With C=C(C)COc1ccc(-c2ncncc2-c2ccc(OC)cc2)c(O)c1 the max response was 13.2% (inactive). In the case of O=[N+]([O-])c1cc(C(F)(F)F)ccc1NCCc1ccncc1, the max response is reported as 9.83% (inactive). For O=C(c1noc2c1CCCC2)N1CCc2ccccc2C1, the max response was 40.9% (active). In the case of CC(C)C(=O)Nc1c(O)c2ccccc2[nH]c1=O, the max response is reported as -0.723% (inactive). In the case of O=C(COc1ccc(Cl)cc1)NCCC1=CCCCC1, the max response is reported as -4.36% (inactive). With COc1cccc(-c2coc3cc4oc(=O)c(CC(=O)O)c(C)c4cc23)c1 the max response was 7.42% (inactive). In the case of O=C(COc1ccc(Cl)cc1)NC(=S)Nc1ccccc1N1CCOCC1, the max response is reported as 1.2% (inactive). With CC1(C)Cc2ccccc2-c2[nH]c(=S)[nH]c(=O)c21 the max response was -1.88% (inactive). With O=C(NCc1cccs1)c1ccc(Br)o1 the max response was 6.23% (inactive). In the case of O=C(Cc1ccc(Cl)cc1)NC(=S)Nc1ccccc1O, the max response is reported as 0.61% (inactive). In the case of Cn1c(COc2ccc(Cl)cc2)nc2ccccc2c1=O, the max response is reported as 31.5% (inactive). For S=c1[nH]nc(-c2cc(-c3ccccc3)n[nH]2)n1/N=C/c1c2ccccc2cc2ccccc12, the max response was -3.32% (inactive). With COc1ccc(S(=O)(=O)Nc2ccccc2C(=O)N2CCCC2)cc1C the max response was -0.906% (inactive). With O=C(N/N=C/c1ccc2c(c1)OCO2)c1ccc(Cn2cc([N+](=O)[O-])cn2)o1 the max response was 12.3% (inactive). For Cc1nc2ccc(C(=O)N(C)CC3CCCN(CCc4ccc(Cl)cc4)C3)cc2[nH]1 (stereo unspecified), the max response was -2.66% (inactive). For Cc1ccccc1NC(=O)CSc1nc2ccc(Nc3nc(N4CCOCC4)nc(N4CCOCC4)n3)cc2s1, the max response was -3.62% (inactive). In the case of O=S(=O)(c1ccccc1)c1nc(Cc2ccccc2)oc1N1CCOCC1, the max response is reported as -5.23% (inactive). With COC(=O)c1ccc(CSc2nncn2C)cc1 the max response was 62.2% (active). With Cn1c(SCc2c(F)cccc2Cl)nnc1-c1cnccn1 the max response was 56.4% (active). For CCOC(=O)c1sc2nc(SC)nc(-c3ccccc3)c2c1N, the max response was -2.15% (inactive). With CC(C)N1C(=O)C2C(C(=O)NC3CCCCC3)C3C=CC2(O3)C1C(=O)NC1CCCC1 (stereo unspecified) the max response was -1.06% (inactive). In the case of Cc1ccc(NC(=O)c2c(NC(=O)CCC(=O)O)sc3c2CCCCC3)cc1, the max response is reported as 39.3% (active). For Cc1ccc(CNC(=O)C(=O)c2cn(CC(=O)N3CCOCC3)c3ccccc23)cc1, the max response was 17.6% (active). With CC1(C)Cc2c(sc(NC(=O)C(=O)NCC3CCCO3)c2C(=O)O)CO1 (stereo unspecified) the max response was 0.548% (inactive). In the case of O=C(N/N=C/c1c(O)n(C2CC2)c(=S)[nH]c1=O)c1ccccc1, the max response is reported as 38.1% (active). With CCN(CC)CCn1c(/N=C/c2cc(Br)ccc2O)nc2ccccc21 the max response was 8.52% (inactive). In the case of COc1cccc(CNCc2ccc3c(c2)OCO3)c1, the max response is reported as 7.15% (inactive). For COc1ccc(CC(=O)Nc2sc(Cc3ccccc3)c(C)c2C(N)=O)cc1, the max response was -4.58% (inactive).
